From PubChem BioAssay (Tox21) come the findings set out here.

“And” between values parts separate entries of the source, which are not always exact repeats. Equal entries are not always repeated. Records with an inconclusive call do not appear. Entries that show only a call come without a potency. A structure can be active in one record and inactive in another. The source made the active and inactive calls. The call rests on the fitted dose curve; in most records, active means well fitted activation curve with a large enough effect in the signal ratio in the repeat runs (not every such curve was filed as active); inconclusive means weak or mixed curves; inactive means flat fitted curve, though single readings scatter; the % refers to the signal ratio.
Potency means the concentration at half of the fitted maximal effect.

This assay in a line: qHTS assay to identify small molecule agonists of H2AX (AID 1224845). Particulars: CHO-K1 phospho-H2AX Ser139 HTRF, 3 h; series mostly up to 154 µM; activation (H2AX phosphorylation): at the top concentration. An excerpt:
National Center for Advancing Translational Sciences [NCATS]
NIH Chemical Genomics Center [NCGC]
U.S. Environmental Protection Agency [EPA]
National Institutes of Environmental Health Sciences [NIEHS]
National Toxicology Program [NTP]
U.S. Food and Drug Administration [FDA]
HTRF phospho-H2AX (Ser139) assay (Cisbio Bioassays, US) enables the quantitative detection of the histone variant H2AX when phosphorylated on serine 139. When double-stranded DNA breaks, either by ionizing radiation or endogenous physiological processes, H2AX becomes phosphorylated at Ser139. This phospho-Ser139 serves as a sensitive biomarker for the detection of such breaks, localizing the site of DNA repair. So, HTRF phospho-H2AX Ser139 is a pertinent assay to study genome stability, the cell cycle, DNA repair, and it serves as a biomarker for cancer, and to understand aging. Wild type CHO-K1 cells were used to identify the inducers of Phospho-H2AX Ser 139 from the Tox21 10K compound collections.
Tox21 Assay Protocol Summary:
The CHO-K1 cells suspended in culture medium containing 10% FBS were dispensed at 1000 cells/ 3 ul/well in 1536-well white wall/solid bottom plates (Greiner Bio-One North America, NC) using a Multidrop Combi (Thermo Fisher Scientific Inc., Waltham, MA). After the assay plates were incubated at 37C overnight, 23 nl of compounds at 15 concentrations (from 5-48 columns) or positive control (from 1 to 4 columns) were transferred to the assay plates using a Pintool station (Wako, San Diego, CA) into each well resulting in a final DMSO concentration of 0.76%. After 3hr incubation at 37C, 1 uL/well Supplemented Lysis buffer (diluted 100 fold blocking reagent in lysis buffer) (HTRF Phospho-H2A.X (S139) Assay kit from Cisbio US Inc., Bedford, MA) was added using a Flying Reagent Dispenser (FRD) (Aurora Discovery, CA). After 10sec spin at 1000 rpm in a plate centrifuge, the assay plates were incubated at room temperature for 30 min. Then followed by the addition of 1 uL/well detection buffer (containing a mixture of two antibodies, one labeled with cryptate, Anti pH2AX (S139)-K and another labeled with d2, Anti H2AX-d2) using FRD. After incubation at room temperature for 24 hr, the time resolved fluorescence at excitation 320 nm and emissions at 665 nm and 620 nm was measured using an Envision plate reader (PerkinElmer, Waltham, MA).
Take `CCC[N+]1(C)CCCC1`: the Potency entry is “inactive”.
Take `O=C(O)CC(O)(CC(=O)O)C(=O)O`: the Potency result was “inactive”.
`Oc1cccc2cccnc12`: the Potency is 1.43 µM (active) and 3.02 µM (active) and inactive.
The same measure, in the same setting: then `CCCCCC[n+]1ccccc1`, with “inactive”.
The same measure, in the same setting: with `Cc1cc(Cl)ccc1OCC(=O)O` the entry was “inactive”; with `CCNc1nc(Cl)nc(NCC)n1`, “inactive”.
`CCCCCCCCCCCCCC[P+](CCCCCC)(CCCCCC)CCCCCC`: the “activation (H2AX phosphorylation)” value was -6.27% (inactive).
For `CC[N+](CC)(CC)CC`, the Potency entry was “inactive”.
The same measure, in the same setting: then `CCCn1cc[n+](C)c1`, with “inactive”; and `CCCCCCCCCCCCn1cc[n+](C)c1`, with “inactive”.
Still for that read-out and setting: then `COP(=O)(OC)C(O)C(Cl)(Cl)Cl` (stereo not given), with “inactive”; and `O=C(O)CCl`, with “inactive”; and `CCC[N+]1(C)CCCCC1`, with “inactive”.
The same measure, in the same setting: then `COCC(=O)N(c1c(C)cccc1C)C(C)C(=O)OC` (stereo not given), with “inactive”; and `CC[N+]1(C)CCCC1`, with “inactive”; and `N#CS`, with “inactive”.
Regarding `O=P1(N(CCCl)CCCl)NCCCO1` (stereo not given), the Potency entry was “inactive”.
In the case of `CCCCCCCCCCCCCCCCn1cc[n+](C)c1`, the Potency entry is “inactive”.
Still for that read-out and setting: then `O=[N+]([O-])c1ccccc1O`, with “inactive”.
Regarding `COc1ccccc1N`, the Potency result was “inactive”.
For the compound `Nc1ccccc1`, the Potency result was “inactive”.
Still for that read-out and setting: with `CC(Cl)(Cl)C(=O)O` the entry was “inactive”.
Turning to `CCCC[n+]1ccccc1`, the Potency result is “inactive”.
On the same count and under the same terms, with `CCCCCCCCCCCCOS(=O)(=O)O` the entry was “inactive”.
Still for that read-out and setting: with `CCCC[N+]1(C)CCCC1` the entry was “inactive”; with `CCCCCCCCn1cc[n+](C)c1`, “inactive”; with `O=C(O)c1ccccc1O`, “inactive”.
As for `CCCCn1cc[n+](C)c1C`, the Potency result is “inactive”.
Same read-out and setting: then `CCCCCCCCCCn1cc[n+](C)c1`, with “inactive”; and `O=C(O)COc1ccc(Cl)cc1Cl`, with “inactive”; and `C1CCC(NC2CCCCC2)CC1`, with “inactive”.
Still for that read-out and setting: then `CCn1cc[n+](C)c1C`, with “inactive”.
`O=S(=O)(O)O`: the Potency entry was “inactive”.
On the same count and under the same terms, then `O=[N+]([O-])O`, with “inactive”.
Same read-out and setting: with `CC[n+]1ccccc1` the entry was “inactive”.
As for `CCC(=O)C(CC(C)N(C)C)(c1ccccc1)c1ccccc1` (stereo not given), the Potency result is “inactive”.
The same measure, in the same setting: with `CCCC[n+]1cccc(C)c1` the entry was “inactive”; with `Cc1cc(Cl)ccc1N`, “inactive”; with `CC(=O)O`, “inactive”.
Same read-out and setting: then `CCCC[n+]1ccccc1C`, with “inactive”.
